Experiment [1] has as its target Glutathione peroxidase 1 (Homo sapiens) (UniProt P07203). Briefly: Primary qHTS Assay for Inhibitors of Recombinant Selenoprotein Glutathione Peroxidase 1 (GPX1) (AID 1845191). Further: nearly all actives have a fitted effect of over 65% in size. On activity, negative = inhibition: on the % scale 0 is the no-effect control and ±100 the full control effect. Summed up:
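GPX1 10 nM, GR 100 nM, GSH 1 mM, NADPH 0.5 mM, CHP 0.5 mM (final). 30-min cpd preincubation, RT. Ex340/Em450 read t=0, t=15 min.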
For orientation: In qHTS, concentration-response curves come from the screen itself.

The target of experiment [2] is Phospholipid hydroperoxide glutathione peroxidase GPX4 (Homo sapiens) (UniProt P36969). Briefly: Primary qHTS Assay for Inhibitors of Recombinant Selenoprotein Glutathione Peroxidase 4 (GPX4) (AID 1845192). Further: nearly all actives have a fitted effect of over 65% in size. On activity change, negative = inhibition: series mostly up to about 50 µM; on the % scale 0 is the no-effect control and ±100 the full control effect. The essentials: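 qHTS, GR-coupled: GPX4 200 nM + cpd 30 min RT → GSH 1 mM, NADPH 0.5 mM, GR 100 nM → CHP 0.5 mM start; fluor 340/450 at t0 and t15 min; no-enzyme wells as control.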

For experiment [3], the target named is Luciferin 4-monooxygenase (Photinus pyralis) (UniProt P08659). Put plainly: Primary firefly luciferase (FLuc) qHTS assay for identification of artifact compounds. (AID 1845220). Further: nearly all actives have a fitted effect of over 60% in size.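 On activity change, negative = inhibition: series mostly up to about 54 µM; plate controls were DMSO vehicle for no effect and no enzyme for full effect.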 The essentials: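 qHTS, 15 min compound preincubation with substrate (10 uM luciferin, 10 uM ATP) at RT, then 10 nM FLuc; 5 min; luminescence; % inhibition vs no-enzyme/DMSO controls, 4-parameter Hill fit.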

A short description of experiment [4]: Primary fluorescence-based thiol-reactive (MSTI) qHTS assay for identification of artifact compounds. (AID 1845221). Further: nearly all actives have a fitted effect of over 65% in size. Further: potency means the concentration at half of the fitted maximal effect.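 On activity change, negative = thiol reactive: series mostly up to about 54 µM; thiol-reactive compounds lower the probe fluorescence signal.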 The essentials:
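Thiol-reactive compounds detected by quenching of 4 uM MSTI fluorescence (525/598 nm) after 1 h room-temperature dark incubation in PBS pH 7.4, 2% DMSO. qHTS titration; percent inhibition Hill-fitted against Acetyl-MSTI/MSTI controls.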

In experiment [5] the test system is Nanoluciferase (engineered Oplophorus gracilirostris luciferase). Briefly: Primary Nanoluciferase (NLuc) qHTS assay for identification of artifact compounds. (AID 1845222). Further: series mostly up to about 54 µM. Summed up: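 Luminescence read-out of secreted NLuc in S16 cell conditioned medium (1:55); compounds tested with 15 min RT preincubation, then Nano-Glo substrate 1:100, 5 min. % inhibition vs no-enzyme and DMSO controls, 4-parameter Hill fit.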

A short description of experiment [6]: Primary redox qHTS assay for identification of artifact compounds. (AID 1845223).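 Further: 0% = DMSO and 100% = reference compound.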 Summed up: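 Redox-cycling detection via DTT (250 uM final) oxidation coupled to Amplex Red (25 uM)/HRP (250 mU/mL) in HBSS. 15 min preincubation plus 30 min after DTT, room temperature. Ex/Em 525/598 nm; 4-parameter Hill fit against DMSO and 10 uM DA3003.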

Values without a mark were called inactive. Inconclusive results are not listed. Calls of active or inactive are those of the source. The call rests on the fitted dose curve; in most records, active means well fitted curve in the direction sought with a large enough effect; inconclusive means small, poorly fitted or top-dose-only effect, or another doubt; inactive means no such curve, though single readings can be large; an effect the other way counts as inactive or inconclusive.

Experimental findings from PubChem BioAssay (NCATS) are described below.

Glutathione peroxidase 1 (Homo sapiens), sequence (P07203 whole entry, looked up): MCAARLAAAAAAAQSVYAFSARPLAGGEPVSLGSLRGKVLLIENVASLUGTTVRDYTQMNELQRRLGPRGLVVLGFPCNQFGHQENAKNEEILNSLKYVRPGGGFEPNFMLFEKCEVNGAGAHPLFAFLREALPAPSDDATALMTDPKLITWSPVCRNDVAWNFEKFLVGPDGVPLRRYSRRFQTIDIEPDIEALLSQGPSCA
Phospholipid hydroperoxide glutathione peroxidase GPX4 (Homo sapiens), sequence (P36969 whole entry, looked up): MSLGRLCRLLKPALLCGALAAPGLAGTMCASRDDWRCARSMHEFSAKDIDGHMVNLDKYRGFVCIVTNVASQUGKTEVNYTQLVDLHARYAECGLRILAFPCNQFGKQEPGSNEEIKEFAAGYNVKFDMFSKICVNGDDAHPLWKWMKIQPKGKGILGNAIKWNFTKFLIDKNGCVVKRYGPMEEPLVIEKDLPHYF

Take `Cn1cc(-c2cnn3c(N)c(Br)c([C@@H]4CCCNC4)nc23)cn1`: the Potency result in experiment [1], in experiment [2], in experiment [3], in experiment [4], in experiment [5] and in experiment [6] was “inactive” throughout.
Regarding `O=C1c2ccc(Nc3ccc(F)cc3F)cc2CCc2ccc(OCC(O)CO)cc21` (stereo not given), the Potency result in experiment [1], in experiment [2], in experiment [3], in experiment [4], in experiment [5] and in experiment [6] was “inactive” in each case.
In the case of `O=C(NCC1(c2nc(-c3ccccc3)cs2)CCOCC1)c1cccc(-c2noc(C(F)(F)F)n2)c1`, the Potency result in experiment [1], in experiment [2], in experiment [3], in experiment [4], in experiment [5] and in experiment [6] was “inactive” each time.
On to `COC(=O)C[C@H]1C(C)(C)[C@H](OC(=O)c2ccccc2)C2CC3=C4CC(=O)O[C@@H](c5ccoc5)[C@]4(C)CCC3[C@@]1(C)C2=O` (stereo not given in full), for which the Potency result in experiment [1], in experiment [2], in experiment [3], in experiment [4], in experiment [5] and in experiment [6] was “inactive” throughout.
Take `CC1CC(=O)C2=C(C1)C1OC1C1(O)C2C(=O)c2cccc(O)c2C1O` (stereo not given): the Potency entry in experiment [1], in experiment [2], in experiment [3], in experiment [5] and in experiment [6] was “inactive” each time. In experiment [4], the Potency was 6.56 µM (active).
Consider `NS(=O)(=O)c1ccc(NC(=O)Nc2ccc(F)cc2)cc1`, for which the Potency result in experiment [1], in experiment [2], in experiment [3], in experiment [4], in experiment [5] and in experiment [6] was “inactive” throughout.
Take `CC(=O)OC1[C@H]2[C@@H](C[C@@H](C)[C@@H]3C=CC(=O)[C@@]13C)OC(=O)[C@@H]2C` (stereo not given in full): the Potency result in experiment [1], in experiment [2], in experiment [3], in experiment [5] and in experiment [6] was “inactive” each time. Moreover, the Potency in experiment [4] was 23.8 µM (active).
For the compound `CCOc1nc(NC(=O)Cc2cc(OC)ccc2OC)cc(N)c1C#N`, the Potency result in experiment [1], in experiment [2], in experiment [3], in experiment [4], in experiment [5] and in experiment [6] was “inactive” in each case.
`O=C(NCCCc1ccccc1)c1cccc(-c2cc(O)c3ncccc3c2)c1`: the Potency result in experiment [1], in experiment [2], in experiment [3], in experiment [4], in experiment [5] and in experiment [6] was “inactive” in each case.
`C=C1C(=O)O[C@@H]2C[C@H](C)[C@@H]3CC(=O)C(C)=C3C[C@H]12`: the Potency entry in experiment [1], in experiment [2], in experiment [3], in experiment [4], in experiment [5] and in experiment [6] was “inactive” throughout.
For `O=C(Nc1cnc(Cl)nc1)c1ccc(F)c(F)c1`, the Potency result in experiment [1], in experiment [2], in experiment [3], in experiment [4], in experiment [5] and in experiment [6] was “inactive” throughout.
With `CC1CCC(=O)CC(SCC(O)C(=O)O)CCC(=O)O1` (stereo not given), the Potency entry in experiment [1], in experiment [2], in experiment [3], in experiment [4], in experiment [5] and in experiment [6] was “inactive” throughout.
Turning to `COC(=O)c1ccnc(-c2cc(C(=O)Nc3ccc(C4(N)CC4)cc3)ccn2)c1`, the Potency result in experiment [1], in experiment [2], in experiment [3], in experiment [4], in experiment [5] and in experiment [6] was “inactive” in each case.
With `C/C=C(/C)C(=O)OC1CC(C)(C)CC2C3=CCC4C5(C)CCC(O[C@@H]6O[C@H](C(=O)O)[C@@H](O)[C@H](O)[C@H]6O[C@@H]6O[C@H](CO)[C@H](O)[C@H](O[C@@H]7OC[C@H](O)[C@H](O)[C@H]7O[C@@H]7O[C@H](CO)[C@@H](O)[C@H](O)[C@H]7O)[C@H]6O)C(C)(C)C5CCC4(C)C3(C)C(O)C(O)C12CO` (stereo not given in full), the activity, negative = inhibition was -3.11% [at 9.52 µM] in experiment [1] and 4.03% [at 11.6 µM] in experiment [5]. Further, the activity change, negative = inhibition is -1.81% [at 9.73 µM] in experiment [2] and 1.87% [at 11.6 µM] in experiment [3]. Further, in experiment [4], the activity change, negative = thiol reactive was 199% [at 11.5 µM]. For the same compound, in experiment [6], the redox activity (% of DA3003) is 15.7% [at 11.5 µM].
In the case of `CCC(C)(OC(C)=O)C(=O)O[C@H]1[C@H](OC(C)=O)[C@]2(CO)[C@H](O)[C@H](O)[C@]3(C)C(=CCC4[C@@]5(C)CC[C@H](O[C@@H]6O[C@H](C(=O)O)[C@@H](O)[C@H](O[C@@H]7OC[C@H](O)[C@H](O[C@@H]8OC[C@H](O)[C@H](O)[C@H]8O)[C@H]7O)[C@H]6O[C@@H]6O[C@H](CO)[C@@H](O)[C@H](O)[C@H]6O)C(C)(C)C5CC[C@]43C)[C@@H]2CC1(C)C` (stereo not given in full), the activity, negative = inhibition was -12.6% [at 9.52 µM] in experiment [1] and -1.71% [at 11.6 µM] in experiment [5]. For the same compound, the activity change, negative = inhibition in experiment [2] is -15.3% [at 9.73 µM]; in experiment [3], -11% [at 11.6 µM]. The activity change, negative = thiol reactive in experiment [4] was 202% [at 11.5 µM]. The redox activity (% of DA3003) in experiment [6] was 22% [at 11.5 µM].
Regarding `CC(=O)OC1CC(C)(C(=O)O)CC2C3=CC(=O)C4C5(C)CCC(OC6OC(C(=O)O)C(O)C(O)C6OC6OC(C(=O)O)C(O)C(O)C6O)C(C)(C)C5CCC4(C)C3(C)CCC12C` (stereo not given), the Potency result in experiment [1] and in experiment [2] was “inactive” in each case. Also, the activity change, negative = inhibition in experiment [3] was -10.2% [at 11.6 µM]. The activity change, negative = thiol reactive in experiment [4] was 9.23% [at 11.5 µM]. Besides, the activity, negative = inhibition in experiment [5] is -14.5% [at 11.6 µM]. Moreover, in experiment [6], the redox activity (% of DA3003) is 5.43% [at 11.5 µM].
As for `NC(N)=NC(=O)c1cnn(-c2cccc3ncccc23)c1C1CC1`, the Potency result in experiment [1], in experiment [2], in experiment [3], in experiment [4], in experiment [5] and in experiment [6] was “inactive” in each case.
For `CS/C=C/C(=O)O[C@@H]1CCC2=CC(=O)C(=C(C)C)C[C@]2(C)[C@H]1C`, the Potency entry in experiment [1], in experiment [2], in experiment [3], in experiment [4], in experiment [5] and in experiment [6] was “inactive” in each case.
On to `O=C(Nc1ccc(Cl)cc1)C1CCCN(C(=O)c2cccc(-c3ccco3)c2)C1` (stereo not given), for which the Potency result in experiment [1], in experiment [2], in experiment [3], in experiment [4], in experiment [5] and in experiment [6] was “inactive” in each case.
As for `COc1ccc(C2(CNC(=O)c3ccc(NC(=O)c4ccco4)cc3)CCOCC2)cc1`, the Potency result in experiment [1], in experiment [2], in experiment [3], in experiment [4], in experiment [5] and in experiment [6] was “inactive” throughout.
